# Measured values: PubChem BioAssay
# Calls of active or inactive are those of the source. Unless noted, the rule behind the calls is not given here.
# Experiments:
# [1] = tested on: Wnt5a (protein binding on small-molecule microarray); assay: small molecules binding Wnt5a protein – biophysical, small-molecule microarray, 635/667 nm fluorescence, primary screen (AID 1142); conditions: 635 nm fluorescence, higher = more signal;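 note: fluorescence read at 667 nm with signal to noise per printed feature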
# [2] = ATP-based viability of Huh7 replicon cells – cell-based, CellTiter-Glo luminescence, basal, 48 h, cytotoxicity control for HCV replication inhibitor project, primary screen (AID 1143); conditions: higher = more signal, called active from +8 up or from −8 down;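 note: Huh7 hepatoma cells carrying a hepatitis C replication reporter with no stimulus; test concentration not given here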
# [3] = Pseudomonas biofilm growth suppression – PAO1 strain, BacTiter-Glo luminescence, LB-PBS, primary screen (AID 1144); conditions: P. aeruginosa PAO1 biofilm, 12 h, higher = more signal
# [4] = basal CRE-LacZ reporter activity in PC12 – cell-based, unstimulated, primary screen (AID 1145); conditions: no forskolin, luminescence, 4.5 h, higher = more signal, called active from +8 up or from −8 down
# [5] = forskolin-driven CRE-LacZ activity in PC12 – cell-based, CRE-LacZ reporter, forskolin-stimulated, primary screen (AID 1146); conditions: luminescence, 4.5 h, higher = more signal, called active from +8 up or from −8 down;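 note: PC12 cells with 6xCRE LacZ reporter stimulated by forskolin 10 µM; beta-galactosidase reporter signal reflecting CREB driven transcription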
# [6] = target: Streptavidin (Streptomyces avidinii) (UniProt P22629); assay: compounds binding control protein streptavidin – biophysical, small-molecule microarray, 635/667 nm fluorescence, artefact control for SMM compound annotation, primary screen (AID 1147); conditions: higher = more signal;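 note: signal reflects streptavidin binding to arrayed compounds as a control protein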
# Chain of Streptavidin (Streptomyces avidinii) (P22629 whole entry, looked up): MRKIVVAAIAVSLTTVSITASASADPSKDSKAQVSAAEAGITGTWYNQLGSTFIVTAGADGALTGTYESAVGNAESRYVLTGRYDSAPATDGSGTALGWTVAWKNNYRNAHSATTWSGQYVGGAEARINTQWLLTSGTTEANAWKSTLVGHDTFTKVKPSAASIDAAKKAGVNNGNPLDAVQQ
# [7] = probe aInhba binding on compound microarray – biochemical, small-molecule microarray, 635/667 nm fluorescence, primary screen (AID 1148); conditions: higher = more signal;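 note: score merges 667nm spot fluorescence with signal-to-noise for antibody binding to printed compounds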
# [8] = target: Torsin-1A (Homo sapiens) (UniProt O14656); assay: TOR1A wild-type binding on microarray – cell lysate, small-molecule microarray, lysate, 635/667 nm, primary screen (AID 1149); conditions: COS7 hTOR1A-WT lysate, 635 nm fluorescence, higher = more signal
# Chain of Torsin-1A (Homo sapiens) (O14656 whole entry, looked up): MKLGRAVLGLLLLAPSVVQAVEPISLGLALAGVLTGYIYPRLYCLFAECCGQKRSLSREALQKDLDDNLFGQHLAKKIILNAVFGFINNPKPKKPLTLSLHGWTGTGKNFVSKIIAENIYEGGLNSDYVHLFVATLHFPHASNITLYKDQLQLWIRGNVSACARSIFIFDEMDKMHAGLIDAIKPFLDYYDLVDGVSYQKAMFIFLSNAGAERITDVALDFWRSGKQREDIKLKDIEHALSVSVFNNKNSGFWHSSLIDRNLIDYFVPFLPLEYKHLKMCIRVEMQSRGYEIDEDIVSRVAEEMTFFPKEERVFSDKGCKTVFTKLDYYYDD
# [9] = target: Torsin-1A (Homo sapiens) (UniProt O14656); assay: torsin A mutant lysate binding on microarrays – cell lysate, small-molecule microarray, COS7 lysate, 635/667 nm fluorescence, primary screen (AID 1150); conditions: COS7 hTOR1A mutant lysate, 635 nm fluorescence, higher = more signal;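 note: score pools 667 nm emission and signal to noise measuring lysate protein binding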
# [10] = tested on: Sonic hedgehog protein (Shh); assay: Sonic hedgehog microarray binding compounds – biochemical, small-molecule microarray, 635/667 nm fluorescence, primary screen (AID 1151); conditions: 635 nm fluorescence, higher = more signal;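 note: Shh protein binding to compounds spotted on small-molecule microarray slides; score combines spot fluorescence intensity with signal-to-noise across triplicate slides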
# [11] = optical density shifts of acrAB sulA E. coli – strain DRC41, OD650, 48 h, E. coli filamentation inducer project, primary screen (AID 1152); conditions: higher = more signal, called active from +8 up or from −8 down;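 note: E. coli MC1000 strain DRC41 lacking acrAB efflux pump and sulA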
# [12] = probe aLefty1 binding on compound microarray – biochemical, small-molecule microarray, 635/667 nm fluorescence, primary screen (AID 1153); conditions: higher = more signal;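 note: score merges spot fluorescence with signal-to-noise ratio from the scanned slide images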
# [13] = plasmodial surface anion channel blockers, osmotic lysis – cell-based, P. falciparum Indochina, OD700, 1 h, primary screen (AID 1154); conditions: P. falciparum Indochina infected RBC osmotic lysis, higher = more signal, called active from +8 up or from −8 down
# [14] = plasmodial surface anion channel blockers, osmotic lysis – cell-based, P. falciparum Indochina, OD700, 2 h, primary screen (AID 1155);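 note: lysis reports solute entry through the parasite surface anion channel PSAC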; conditions: P. falciparum Indochina infected erythrocytes, higher = more signal, called active from +8 up or from −8 down
# [15] = changes in parasitized red cell lysis, either direction – P. falciparum Indochina, OD700, 3 h, PSAC antagonist project, primary screen (AID 1156); conditions: P. falciparum-infected erythrocytes, osmotic lysis, higher = more signal, called active from +8 up or from −8 down
# [16] = plasmodial surface anion channel blockers, osmotic lysis – cell-based, P. falciparum Indochina, OD700, 18 h, primary screen (AID 1157); conditions: P. falciparum Indochina infected erythrocytes, osmotic lysis OD700, 18 h; higher = more signal, called active from +8 up or from −8 down
# [17] = S6 kinase pathway phospho-S6 level changes – cell-based, A549, cytoblot, luminescence, serum-stimulated, primary screen (AID 1158); conditions: 5 h, higher = more signal;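 note: serum-stimulated A549 lung adenocarcinoma cells; signal is phosphorylated S6 detected by cytoblot immunostaining with HRP secondary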
# [18] = target: NADPH oxidase 2 (Homo sapiens) (UniProt P04839); assay: compounds shifting NOX2 Amplex Red fluorescence – cell-based, HEK293-NOX2, PMA-stimulated, NOX inhibitor project, primary screen (AID 1159); conditions: 45 min, higher = more signal, called active from +8 up or from −8 down; note: test concentration not given here
# Chain of NADPH oxidase 2 (Homo sapiens) (P04839 whole entry, looked up): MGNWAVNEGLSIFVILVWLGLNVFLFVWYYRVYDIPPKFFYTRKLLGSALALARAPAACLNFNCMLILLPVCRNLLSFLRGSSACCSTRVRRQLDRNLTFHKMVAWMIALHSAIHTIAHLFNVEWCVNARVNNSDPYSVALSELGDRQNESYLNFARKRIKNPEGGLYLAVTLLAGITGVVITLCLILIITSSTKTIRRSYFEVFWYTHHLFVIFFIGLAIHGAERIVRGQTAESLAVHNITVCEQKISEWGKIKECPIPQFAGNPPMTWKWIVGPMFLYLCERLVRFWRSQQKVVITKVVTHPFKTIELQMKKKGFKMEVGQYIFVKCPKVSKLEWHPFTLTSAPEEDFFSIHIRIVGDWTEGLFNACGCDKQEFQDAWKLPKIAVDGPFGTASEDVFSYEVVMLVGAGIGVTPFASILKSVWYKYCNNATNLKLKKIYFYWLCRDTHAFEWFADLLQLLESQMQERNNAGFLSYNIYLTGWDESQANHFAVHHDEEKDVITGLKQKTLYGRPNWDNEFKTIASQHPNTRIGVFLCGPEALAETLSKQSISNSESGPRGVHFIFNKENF
# [19] = target: NADPH oxidase 4 (Homo sapiens) (UniProt Q9NPH5); assay: compounds shifting NOX4 Amplex Red fluorescence – cell-based, HEK293-NOX4, tetracycline-induced, NOX inhibitor project, primary screen (AID 1160); conditions: HEK293-NOX4, Amplex Red H2O2 fluorescence, 45 min; higher = more signal, called active from +8 up or from −8 down
# Chain of NADPH oxidase 4 (Homo sapiens) (Q9NPH5 whole entry, looked up): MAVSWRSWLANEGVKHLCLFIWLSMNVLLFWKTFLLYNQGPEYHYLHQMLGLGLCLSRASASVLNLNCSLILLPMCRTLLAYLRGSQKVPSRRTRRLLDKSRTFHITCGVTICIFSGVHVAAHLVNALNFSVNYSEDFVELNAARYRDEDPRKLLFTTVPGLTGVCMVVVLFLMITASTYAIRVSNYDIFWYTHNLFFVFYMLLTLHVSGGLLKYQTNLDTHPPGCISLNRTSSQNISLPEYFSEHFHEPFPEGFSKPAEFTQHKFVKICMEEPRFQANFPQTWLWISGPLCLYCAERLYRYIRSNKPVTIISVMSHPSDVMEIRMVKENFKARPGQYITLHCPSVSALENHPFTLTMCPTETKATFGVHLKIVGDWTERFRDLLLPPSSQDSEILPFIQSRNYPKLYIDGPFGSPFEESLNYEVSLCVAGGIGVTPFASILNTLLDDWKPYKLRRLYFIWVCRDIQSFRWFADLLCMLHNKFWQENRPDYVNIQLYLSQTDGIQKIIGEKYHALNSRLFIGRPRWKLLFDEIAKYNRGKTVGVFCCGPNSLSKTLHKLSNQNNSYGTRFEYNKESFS
# [20] = target: NADPH oxidase 5 (Homo sapiens) (UniProt Q96PH1); assay: compounds shifting NOX5 Amplex Red fluorescence – cell-based, HEK293-NOX5, NOX inhibitor project, primary screen (AID 1161); conditions: HEK293-NOX5, ionomycin, 45 min, higher = more signal
# Chain of NADPH oxidase 5 (Homo sapiens) (Q96PH1 whole entry, looked up): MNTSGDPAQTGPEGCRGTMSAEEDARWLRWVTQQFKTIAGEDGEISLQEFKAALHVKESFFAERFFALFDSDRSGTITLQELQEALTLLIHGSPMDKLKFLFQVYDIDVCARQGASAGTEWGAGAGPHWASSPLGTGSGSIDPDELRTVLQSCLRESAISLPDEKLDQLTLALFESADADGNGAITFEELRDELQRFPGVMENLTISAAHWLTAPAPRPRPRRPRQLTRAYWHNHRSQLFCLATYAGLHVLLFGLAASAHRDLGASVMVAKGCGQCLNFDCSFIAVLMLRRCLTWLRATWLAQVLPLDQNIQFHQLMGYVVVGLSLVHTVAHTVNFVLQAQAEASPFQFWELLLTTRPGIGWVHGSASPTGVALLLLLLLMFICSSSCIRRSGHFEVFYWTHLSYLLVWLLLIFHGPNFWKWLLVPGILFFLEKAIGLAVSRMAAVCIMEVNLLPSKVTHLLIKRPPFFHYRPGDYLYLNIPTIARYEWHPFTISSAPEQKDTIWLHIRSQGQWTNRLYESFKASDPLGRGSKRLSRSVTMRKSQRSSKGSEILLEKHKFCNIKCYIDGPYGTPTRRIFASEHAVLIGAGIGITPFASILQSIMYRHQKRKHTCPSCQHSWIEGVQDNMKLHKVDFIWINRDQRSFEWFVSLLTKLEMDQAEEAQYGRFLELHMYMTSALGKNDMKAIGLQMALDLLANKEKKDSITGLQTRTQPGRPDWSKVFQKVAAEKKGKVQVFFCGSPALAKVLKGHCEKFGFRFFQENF
Compound,composite z-score [1],z-score [2],z-score [3],z-score [4],z-score [5],composite z-score [6],composite z-score [7],composite z-score [8],composite z-score [9],composite z-score [10],z-score [11],composite z-score [12],z-score [13],z-score [14],z-score [15],z-score [16],z-score [17],z-score [18],z-score [19],z-score [20]
CCCC[C@H]1OB(O)C[C@H]2C1=C(COc1ccccc1)Cn1c(=O)n(-c3ccccc3)c(=O)n12,0.0561,-0.363 (inactive),-0.127 (inactive),-0.141 (inactive),0.402 (inactive),0.0395,-0.104,0.418,0.5,1.64,0.4 (inactive),-0.06,2.14 (inactive),0.0541 (inactive),0.722 (inactive),0.0113 (inactive),0.279,-0.281 (inactive),-0.216 (inactive),0.779
CCCCCCC#C[Si](O[C@H](c1ccccc1)c1cn(Cc2cccc(Cl)c2)nn1)(C(C)C)C(C)C,-0.14,-0.736 (inactive),-0.628 (inactive),-1.12 (inactive),-0.687 (inactive),0.967,0.0367,0.317,0.213,0.179,1.9 (inactive),-0.142,0.876 (inactive),0.886 (inactive),0.0206 (inactive),0.162 (inactive),0.635,-0.706 (inactive),-0.705 (inactive),-0.576
COC(=O)[C@@]1(Cc2ccc(F)cc2)[C@H]2c3cc(C(=O)N(C)C)n(Cc4ccc(C)c(F)c4F)c3C[C@H]2CN1C(=O)c1ccccc1,0.152,-1.47 (inactive),0.563 (inactive),0.0041 (inactive),0.204 (inactive),0.993,0.651,0.123,0.432,-0.553,-0.165 (inactive),0.159,5.08 (inactive),1.21 (inactive),0.306 (inactive),0.813 (inactive),0.101,0.561 (inactive),-0.0461 (inactive),0.169
COCCOC(=O)N1C(=O)[C@@]2(c3cc(C#CCNC(N)=O)ccc31)[C@H](C(N)=O)[C@H]1C(=O)O[C@H](c3ccccc3)[C@H](c3ccccc3)N1[C@@H]2c1ccc(OCCO)cc1,0.601,0.166 (inactive),0.404 (inactive),0.631 (inactive),-0.0727 (inactive),0.668,0.0219,0.532,1.26,1.63,-0.618 (inactive),-0.41,6.81 (inactive),1.02 (inactive),-0.0934 (inactive),0.237 (inactive),-0.575,1.8 (inactive),1.04 (inactive),0.0625
COC(=O)C(CC#Cc1ccc2c(c1)[C@]1(C(=O)N2)[C@H](c2ccc(OCCO)cc2)N2[C@H](c3ccccc3)[C@H](c3ccccc3)OC(=O)[C@H]2[C@@H]1C(=O)O)C(=O)OC,0.138,-0.565 (inactive),-1.11 (inactive),-0.554 (inactive),0.295 (inactive),0.344,0.717,0.477,0.538,0.759,1.55 (inactive),0.685,4.99 (inactive),0.441 (inactive),1.17 (inactive),-0.121 (inactive),0.641,1.18 (inactive),0.0107 (inactive),0.918
O=C1C2C=CC(C(O)c3ccccn3)N(Nc3ccccc3)C2C(=O)N1c1ccccc1 (stereo not given),-0.234,0.915 (inactive),-0.574 (inactive),1.02 (inactive),0.497 (inactive),-0.065,0.0013,-0.265,-0.382,-0.367,-0.803 (inactive),0.0437,1.67 (inactive),1.27 (inactive),-0.167 (inactive),0.974 (inactive),-0.721,-1.21 (inactive),-3.92 (inactive),-2.84
O=C1C[C@@](C(=O)NCc2ccccc2)(c2ccc([N+](=O)[O-])cc2)[C@@H](c2ccc(CO)cc2I)N1C1CCCCC1,0.286,-4.73 (inactive),0.781 (inactive),0.234 (inactive),0.583 (inactive),0.0068,0.572,0.89,0.217,1.13,0.936 (inactive),0.503,11.6 (active),1.94 (inactive),3.44 (inactive),1.09 (inactive),-0.153,1.23 (inactive),-1.03 (inactive),2.16
O=C(Nc1cc(Br)ccc1C(=O)NCc1cccc(O)c1)c1ccccc1,0.189,-2.32 (inactive),-0.26 (inactive),-0.374 (inactive),-0.334 (inactive),0.827,0.129,0.476,0.533,0.349,1.41 (inactive),0.388,17.5 (active),4.24 (inactive),-0.222 (inactive),2.17 (inactive),-0.645,-1.57 (inactive),-1.69 (inactive),-1.3
C[C@@]1([C@@H](NC(=O)c2cccs2)c2ccc(-c3ccccc3)cc2)C[C@H]1C1CCCCC1,-0.465,-4.41 (inactive),0.141 (inactive),0.201 (inactive),-0.169 (inactive),-0.649,-0.157,-1.24,-0.787,-1.46,-1.79 (inactive),0.371,1.41 (inactive),-0.427 (inactive),1.13 (inactive),-1.34 (inactive),2.17,-4.07 (inactive),-4.4 (inactive),-1.59
CC(C)CCC[C@@H](C)[C@H]1CC[C@@]2(C)C3=C(CC[C@]12C)[C@@]1(C)CC[C@H](OC(=O)C(C)(C)C)C(C)(C)C1CC3 (stereo not given in full),0.228,-2.46 (inactive),-0.738 (inactive),0.12 (inactive),-1.2 (inactive),0.122,-0.186,0.89,0.31,0.836,0.836 (inactive),-0.374,-0.0452 (inactive),-0.698 (inactive),-0.647 (inactive),-1.07 (inactive),2.9,0.249 (inactive),0.4 (inactive),1.29
